# Experimental data from ChEMBL document CHEMBL3433997, “St. Jude Leishmania screening dataset” (2016).
# Target: Solute carrier family 2, facilitated glucose transporter member 1 (Homo sapiens) (UniProt P11166)
# Assay: ST_JUDE_LEISH: Cytotoxicity at 2uM final concentration against transgenic Leishmania Mexicana promastigotes LmGLUT1 that are glucose transport deficient and complemented with the human glucose transporter GLUT1. Activity is measured by DNA content using SYBR green in vitro
# Format: functional
# Sequence of Solute carrier family 2, facilitated glucose transporter member 1 (Homo sapiens) (P11166 whole entry): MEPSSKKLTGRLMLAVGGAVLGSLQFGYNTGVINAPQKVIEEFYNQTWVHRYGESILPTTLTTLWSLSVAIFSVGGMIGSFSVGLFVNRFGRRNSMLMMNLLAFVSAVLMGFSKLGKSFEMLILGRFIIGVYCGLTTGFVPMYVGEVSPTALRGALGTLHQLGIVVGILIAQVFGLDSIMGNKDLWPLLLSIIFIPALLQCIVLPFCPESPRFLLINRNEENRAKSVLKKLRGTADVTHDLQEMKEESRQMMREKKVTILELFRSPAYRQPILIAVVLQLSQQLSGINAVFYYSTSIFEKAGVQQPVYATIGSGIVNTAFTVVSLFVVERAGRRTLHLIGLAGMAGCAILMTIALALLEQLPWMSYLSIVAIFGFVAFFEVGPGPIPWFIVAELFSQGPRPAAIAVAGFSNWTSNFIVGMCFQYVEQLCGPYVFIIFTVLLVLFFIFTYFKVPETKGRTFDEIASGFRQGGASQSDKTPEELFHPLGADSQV
row,Structure (SMILES),inhibition [%]
1,O=C(NCCCCCN1CCC(c2ccc(O)cc2)CC1)c1ccc(-c2ccccc2)cc1,5.44
2,COc1cc(OCCCN(C)Cc2ccc(OC)c(OC)c2)ccc1NC(=O)c1cccc2c(O)c3cccc(F)c3nc12,2.95
3,CSc1nc2cc3c(cc2n1C(=O)c1ccc(C)cc1)OCCO3,6.31
4,Cn1cncc1C(=O)Nc1cccc(-c2ccc(-c3nc4ccccc4[nH]3)cc2)c1,-2.56
5,CCC(C)NC(=O)Nc1ccc(-c2cccc(-c3nc4cccc(C)c4[nH]3)c2)cc1 (stereo not given),0.47
6,COc1cc(Cc2cnc(N)nc2N)cc(OCCCN2C(=O)c3ccccc3C2=O)c1OC,4.68
7,O=C(Nc1cccc([N+](=O)[O-])c1)Nc1cccc(C(F)(F)F)c1,1.48
8,O=C(NCCc1ccc(Cl)c(Cl)c1)[C@@H]1CCCN1C(=O)c1ccc(O)c(-c2cccc(C(F)(F)F)c2)c1,1.34
9,COCCN(C)c1ccc(C(=O)Nc2ccccc2)cc1NS(=O)(=O)Cc1ccccc1,10.2
10,CC(Cc1ccc(C(=O)Nc2ccc(CC(C)NCCc3cccc(Cl)c3)cc2)cc1)NCCc1ccc(C(F)(F)F)cc1 (stereo not given),56.4
11,Cc1cccc2nc(-c3ccc(-c4ccc(CN5CCN(CCO)CC5)cc4)s3)[nH]c12,10.6
12,CS(=O)(=O)Nc1ccc(-c2ccc3ccnc(N)c3c2)cc1,7.57
13,Cc1cc(-c2cnc(N)c(-c3ccc(N4CCN(C)CC4)cc3)c2)cc(C)c1O,3.43
14,CCN(C1CCCCC1)S(=O)(=O)c1ccc(OC)c(N2CCN(C(=O)C(Cl)(Cl)Cl)CC2)c1,-1.48
15,CCN(C(=O)c1ccc(NC(=O)c2cccs2)cc1)c1nc2c(C)cccc2s1,1.43
16,CCCOc1cc(NC(=O)Nc2ccnc3ccccc23)cc(OCCC)c1,-2.56
17,COCCN1CCC(NCC(C)(C)c2nc(-c3ccc(Cl)c(O)c3)c(-c3ccncc3)[nH]2)CC1,4.86
18,Clc1cc(Br)ccc1-c1ccc(CNCC2CCNCC2)o1,0.75
19,O=C(Nc1cccc(Cl)c1N1CCOCC1)C(Cl)(Cl)Cl,1.32
20,CCN(CC)CCNc1c2ccc(Cl)cc2nc2ccc(OC)nc12,3.46

row,Structure (SMILES),inhibition [%]
1,S=C(Nc1cccc(Cl)c1)NC1CCN(c2ccnc3cc(Cl)ccc23)C1 (stereo not given),13.2
2,COC(=O)c1cccc(CNCc2ccc(-c3ccc(-c4nc5cc(F)ccc5[nH]4)s3)cc2)c1,2.57
3,Cc1ccc(OC2CCN(c3ccc(C(=O)NC4CC4)cn3)CC2)cc1,0.24
4,CN(C)c1ccc(NC(=O)Nc2ccnc3ccc(Br)cc23)cc1,2.25
5,c1ccc(CCNCc2cccc(-c3ccc(CNc4ccc5ncccc5c4)cc3)c2)cc1,4.72
6,OC(CNc1ccnc(Nc2ccccc2)n1)c1cccc(C(F)(F)F)c1 (stereo not given),4.65
7,Cc1ccc(CN2CCCN(Cc3cccc(NC(=O)c4cc5ccccc5s4)c3)CC2)cc1C,0.56
8,Cc1cc(N2CCC(N(C)C)C2)nc(Nc2ccc(Cl)cc2)n1 (stereo not given),4.11
9,CCN1CCC(N(Cc2ccc(-c3ccc(C(F)(F)F)s3)cc2)C(=O)Cn2c(CCc3cccc(F)c3F)nc(=O)c3ccccc32)CC1,6.57
10,COc1cc(NC(=O)Nc2cccc3ccccc23)c(OC)cc1Cl,5.02
11,CSCCC(C(=O)O)N1C(=O)c2ccccc2C1=O (stereo not given),0.66
12,COc1ccc(-c2cc3ncnc(N4CCN(CCN5CCCC5)CC4)c3s2)cc1,2.34
13,NC1CCCN(Cc2cccc(-c3ccc(-c4nc5cc(F)ccc5[nH]4)cc3)c2)C1 (stereo not given),3.55
14,CCc1c(C)nc(-n2nc(C)cc2NC(=O)c2cccc3ccccc23)[nH]c1=O,-3.49
15,COc1ccc2ncc(C#N)c(CCN3C4CCC3CC(NCc3ccc5c(n3)NC(=O)CS5)C4)c2c1 (stereo not given),4.35
16,O=C(Nc1cccc(OC2CCN(Cc3ccccc3)CC2)c1)Nc1cccc([N+](=O)[O-])c1,3.41
17,COc1ccc2c(NN=Cc3cccc(F)c3)ccnc2c1,2.99
18,CC(C)N(Cc1ccc(-c2ccc(C(F)(F)F)cc2)cc1)C(=O)Cn1c(SCc2cccc(F)c2F)cc(=O)c2cc(CN3CCCCC3)ccc21,2.18
19,Cc1c(C(=O)N2CCCC(C(F)(F)F)C2)sc2cccc(F)c12 (stereo not given),8.1
20,C=CCn1c(Sc2ccc(C#N)c([N+](=O)[O-])c2)nnc1-c1cc(OC)cc(OC)c1,12.5

# Target: Hexose transporter 1 (Plasmodium falciparum) (UniProt O97467)
# Assay: ST_JUDE_LEISH: Cytotoxicity at 2uM final concentration against transgenic Leishmania Mexicana promastigotes LmPfHT that are glucose transport deficient and complemented with the Plasmodium falciparum hexose transporter. Activity is measured by DNA content using SYBR green in vitro
# Format: functional
row,Structure (SMILES),inhibition [%]
1,O=C(NCCCCCN1CCC(c2ccc(O)cc2)CC1)c1ccc(-c2ccccc2)cc1,3.34
2,COc1cc(OCCCN(C)Cc2ccc(OC)c(OC)c2)ccc1NC(=O)c1cccc2c(O)c3cccc(F)c3nc12,2.52
3,CSc1nc2cc3c(cc2n1C(=O)c1ccc(C)cc1)OCCO3,4.48
4,Cn1cncc1C(=O)Nc1cccc(-c2ccc(-c3nc4ccccc4[nH]3)cc2)c1,-2.33
5,CCC(C)NC(=O)Nc1ccc(-c2cccc(-c3nc4cccc(C)c4[nH]3)c2)cc1 (stereo not given),0.26
6,COc1cc(Cc2cnc(N)nc2N)cc(OCCCN2C(=O)c3ccccc3C2=O)c1OC,5.99
7,O=C(Nc1cccc([N+](=O)[O-])c1)Nc1cccc(C(F)(F)F)c1,1.8
8,O=C(NCCc1ccc(Cl)c(Cl)c1)[C@@H]1CCCN1C(=O)c1ccc(O)c(-c2cccc(C(F)(F)F)c2)c1,-0.04
9,COCCN(C)c1ccc(C(=O)Nc2ccccc2)cc1NS(=O)(=O)Cc1ccccc1,8.35
10,CC(Cc1ccc(C(=O)Nc2ccc(CC(C)NCCc3cccc(Cl)c3)cc2)cc1)NCCc1ccc(C(F)(F)F)cc1 (stereo not given),37.1
11,Cc1cccc2nc(-c3ccc(-c4ccc(CN5CCN(CCO)CC5)cc4)s3)[nH]c12,8.8
12,CS(=O)(=O)Nc1ccc(-c2ccc3ccnc(N)c3c2)cc1,7.12
13,Cc1cc(-c2cnc(N)c(-c3ccc(N4CCN(C)CC4)cc3)c2)cc(C)c1O,0.67
14,CCN(C1CCCCC1)S(=O)(=O)c1ccc(OC)c(N2CCN(C(=O)C(Cl)(Cl)Cl)CC2)c1,-2.46
15,CCN(C(=O)c1ccc(NC(=O)c2cccs2)cc1)c1nc2c(C)cccc2s1,4.28
16,CCCOc1cc(NC(=O)Nc2ccnc3ccccc23)cc(OCCC)c1,3
17,COCCN1CCC(NCC(C)(C)c2nc(-c3ccc(Cl)c(O)c3)c(-c3ccncc3)[nH]2)CC1,8.59
18,Clc1cc(Br)ccc1-c1ccc(CNCC2CCNCC2)o1,-0.1
19,O=C(Nc1cccc(Cl)c1N1CCOCC1)C(Cl)(Cl)Cl,0.42
20,CCN(CC)CCNc1c2ccc(Cl)cc2nc2ccc(OC)nc12,3.09

row,Structure (SMILES),inhibition [%]
1,S=C(Nc1cccc(Cl)c1)NC1CCN(c2ccnc3cc(Cl)ccc23)C1 (stereo not given),9.65
2,COC(=O)c1cccc(CNCc2ccc(-c3ccc(-c4nc5cc(F)ccc5[nH]4)s3)cc2)c1,0.36
3,Cc1ccc(OC2CCN(c3ccc(C(=O)NC4CC4)cn3)CC2)cc1,2.06
4,CN(C)c1ccc(NC(=O)Nc2ccnc3ccc(Br)cc23)cc1,3.91
5,c1ccc(CCNCc2cccc(-c3ccc(CNc4ccc5ncccc5c4)cc3)c2)cc1,3.92
6,OC(CNc1ccnc(Nc2ccccc2)n1)c1cccc(C(F)(F)F)c1 (stereo not given),4.22
7,Cc1ccc(CN2CCCN(Cc3cccc(NC(=O)c4cc5ccccc5s4)c3)CC2)cc1C,0.71
8,Cc1cc(N2CCC(N(C)C)C2)nc(Nc2ccc(Cl)cc2)n1 (stereo not given),3.16
9,CCN1CCC(N(Cc2ccc(-c3ccc(C(F)(F)F)s3)cc2)C(=O)Cn2c(CCc3cccc(F)c3F)nc(=O)c3ccccc32)CC1,5.93
10,COc1cc(NC(=O)Nc2cccc3ccccc23)c(OC)cc1Cl,5.78
11,CSCCC(C(=O)O)N1C(=O)c2ccccc2C1=O (stereo not given),1.03
12,COc1ccc(-c2cc3ncnc(N4CCN(CCN5CCCC5)CC4)c3s2)cc1,0.99
13,NC1CCCN(Cc2cccc(-c3ccc(-c4nc5cc(F)ccc5[nH]4)cc3)c2)C1 (stereo not given),3.14
14,CCc1c(C)nc(-n2nc(C)cc2NC(=O)c2cccc3ccccc23)[nH]c1=O,-1.41
15,COc1ccc2ncc(C#N)c(CCN3C4CCC3CC(NCc3ccc5c(n3)NC(=O)CS5)C4)c2c1 (stereo not given),4.33
16,O=C(Nc1cccc(OC2CCN(Cc3ccccc3)CC2)c1)Nc1cccc([N+](=O)[O-])c1,2.74
17,COc1ccc2c(NN=Cc3cccc(F)c3)ccnc2c1,2.22
18,CC(C)N(Cc1ccc(-c2ccc(C(F)(F)F)cc2)cc1)C(=O)Cn1c(SCc2cccc(F)c2F)cc(=O)c2cc(CN3CCCCC3)ccc21,1.78
19,Cc1c(C(=O)N2CCCC(C(F)(F)F)C2)sc2cccc(F)c12 (stereo not given),6.02
20,C=CCn1c(Sc2ccc(C#N)c([N+](=O)[O-])c2)nnc1-c1cc(OC)cc(OC)c1,13.4
